Assay outcomes (PubChem BioAssay)
Pf growth 48h = Primary qHTS for delayed death inhibitors of the malarial parasite plastid, 48 hour incubation; P. falciparum luciferase growth in erythrocytes, 48 h; Potency, µM (doses to about 28.7 µM), for inactives: at the top dose activity change, negative = inhibition, usual class: inhibitors; 310,000 compounds, 5.9% hits; further: potency means the concentration at half of the fitted maximal effect; on the % scale 0 is the no-effect control and ±100 the full control effect
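Parasite viability was followed by luminescence of a genomically integrated firefly luciferase. Cultures held 0.1% parasitemia at 2% hematocrit (final), incubated under 5% CO2 at 37 C.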
SARS PLpro yeast = qHTS of Yeast-based Assay for SARS-CoV PLP | S. cerevisiae expressing SARS-CoV PLpro, growth rescue | Potency, µM (doses to about 32.9 µM), inactives show at the top dose activity, positive = growth rescue, actives largely listed as activators | 330,000 compounds, 0.19% hits; calls by dose curve; further: potency means the concentration at half of the fitted maximal effect; 0% is about no effect; nearly all actives have a fitted effect of over 55% in size
AMA1 RON2 block = qHTS for Inhibitors of AMA1-RON; Towards Development of Antimalarial Drug Lead: Primary Screen. 360,000 compounds, 0.2% hits. Potency, µM (series often up to 58.2 µM), for inactives: at the top dose activity change, negative = inhibition, actives largely listed as inhibitors. AlphaScreen AMA1-biotinylated RON2 peptide binding;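 further: potency means the concentration at half of the fitted maximal effect; 0% = vehicle wells and -100% = peptide control; nearly all actives have a fitted effect of over 45% in size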
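AMA1 (3D7) with his tag at 25 nM final met compounds first, then biotinylated RON2 peptide at 25 nM; detection used donor plus acceptor beads, 10 µg/mL apiece, read by AlphaScreen after 30 min at room temperature.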
Pf growth 96h = Primary qHTS for delayed death inhibitors of the malarial parasite plastid, 96 hour incubation; 320,000 compounds, 6.9% hits; P. falciparum luciferase reporter growth, 96 h; Potency, µM (doses to about 28.7 µM), inactives show top-dose activity change, negative = inhibition, usual class: inhibitors; AID 504834, 2011; further: potency means the concentration at half of the fitted maximal effect; on the % scale 0 is the no-effect control and ±100 the full control effect
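P. falciparum expressing integrated firefly luciferase, in erythrocytes at 2% hematocrit, 0.05% parasitemia, incubated with compounds 96 h at 37 C, 5% CO2. Growth inhibition read as loss of luminescence; two-generation exposure targets delayed-death apicoplast inhibitors.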
Shiga inhibitor = A qHTS for Small Molecule Inhibitors of Shiga Toxin; Vero cells, Shiga toxin protein synthesis inhibition reporter; inhibition, % at 38.7 µM; 290,000 compounds, 9.2% hits; AID 2315, 2010; in the data active means inhibition mostly above about 28%, no sharp cut-off; inactive means mostly below about 43%; further: 0% is about no effect
CHX counter = Cycloheximide Counterscreen for Small Molecule Inhibitors of Shiga Toxin | 300,000 compounds, 12% hits | max response, % | cell reporter, cycloheximide protein synthesis inhibition counterscreen; in the data active means max response mostly above about 13%, no sharp cut-off; inactive means mostly below about 14%; further: read at 38.3 µM for the half of the compounds with a filed dose; 0% is about no effect
* hit, by the source's call; i = inactive; u = inconclusive; x = no result shown; + = active, no number. Compounds with a hit are over-represented: about 19% of the library has one in this group of screens. Unless noted, the call rests on the fitted dose curve; in most records, active means well fitted curve in the direction sought with a large enough effect; inconclusive means small, poorly fitted or top-dose-only effect, or another doubt; inactive means no such curve, though single readings can be large; an effect the other way counts as inactive or inconclusive.

SMILES	Pf growth 48h	SARS PLpro yeast	AMA1 RON2 block	Pf growth 96h	Shiga inhibitor	CHX counter
COC(=O)[C@@]1(Cc2ccccc2)[C@@H]2C(=CC(=O)[C@H]2CC(=O)C(=O)N(C)C)CN1C(=O)c1ccccc1	u	6.4%	-1.5%	10.4µM*	-20.7	-7.4
CCCc1c(CC)c(=N)c2ccccc2n1C	0.329µM*	3.2%	19.3%	1.9%	36.9	7.6
Cc1ccccc1N=C1c2ccccc2C(=O)C1[N+](=O)[O-] (stereo not drawn)	5.1%	-0.7%	-4.0%	25.3%	-19.9	-2.0
Cc1ccc(O)c(CNCCNCc2cc(C)ccc2O)c1	7.38µM*	0.8%	113.7%	2.62µM*	x	x
O=C(c1cc2ccccc2oc1=O)N1CCN(c2ccc(N3CCOCC3)nn2)CC1	-2.9%	-2.4%	7.5%	-24.2%	19.4	-2.7
Oc1ccccc1Nc1nc(-c2ccccc2O)nc2ccccc12	1.04µM*	0.4%	0.1%	1.31µM*	3.1	9.5
CCOc1ccc(NC(=O)Nc2cc(C(=O)O)ccc2N2CC3CC(C2)c2cccc(=O)n2C3)cc1 (stereo not drawn)	-14.9%	-3.0%	1.5%	u	-9.5	6.4
COc1ccc(N2CC(C(=O)NCCCN3CCOCC3)CC2=O)cc1 (stereo not drawn)	-4.5%	-14.4%	-1.7%	-7.2%	-18.7	1.7
COc1ccc(Cl)cc1NC(=O)c1nnn(CC(=O)Nc2cc(C)cc(C)c2)c1N	36.4%	2.8%	1.6%	u	6.7	2.0
COc1ccc(CN(C)Cc2cc(=O)n3ccsc3n2)c(OC)c1OC	173.7%	1.3%	48.9%	u	-5.8	-1.3
COc1ccccc1CNC(=O)CCCC(=O)n1ncc2cc(C)ccc21	20.9%	-5.6%	-0.3%	-4.4%	-5.2	-0.4
O=C(OCCCN=C1NS(=O)(=O)c2ccccc21)c1ccc([N+](=O)[O-])cc1	46.1%	-0.6%	-8.7%	46.3%	-1.2	-1.5
O=C(NCc1ccc(-c2nc3ccccc3s2)cc1)c1cc2ccccc2o1	43.2%	14.0%	0.3%	u	48.4*	19.8*
O=C(CCNc1cccc(F)c1)c1cc2ccccc2o1	20.0%	-4.3%	-15.2%	u	36.0	43.8*
O=C1CCCc2c1sc1nc3n(c(=O)c21)CCCCC3	59.6%	-12.9%	-16.1%	x	22.3	30.2
OCCN=c1cc(-c2ccccc2)oc2ccc(Cl)cc12	u	-6.0%	-3.7%	u	189.7*	52.4*
COC(=O)CCC(=O)c1oc2ccccc2c1NC(=O)CCCN1C(=O)c2ccccc2C1=O	30.2%	3.2%	7.6%	9.28µM*	21.6	12.5
O=C(NCc1ccccc1Cl)c1ccc2ccccc2n1	63.4%	-5.5%	7.7%	41.9%	86.3*	52.1*
NC1=NC(=O)/C(=C/c2cn(Cc3ccccc3)c3ccccc23)S1	2.08µM*	7.0%	-13.4%	u	62.4*	23.8*
Cc1ccccc1N=C1NN=C(c2ccccc2F)CS1	u	-19.7%	51.7%	1.3%	37.2*	48.6*
COCCNC(=O)c1ccc2c(=O)n(CCCN3CCCC3=O)c(=S)[nH]c2c1	u	3.0%	-4.6%	u	-1.1	-0.9
COc1ccc2c(c1OC)C(=O)N1c3cccc(Cl)c3C(=O)OC21 (stereo not drawn)	4.4%	-6.8%	-3.7%	u	1.3	4.0
CC(=O)N1CCCC(C(=O)c2ccc(Oc3ccccc3)cc2)C1 (stereo not drawn)	-17.7%	-5.0%	-13.3%	u	57.3*	33.7*
COc1ccccc1NS(=O)(=O)c1cc(C(=O)N2CC(C)CC(C)C2)ccc1C (stereo not drawn)	x	-28.3%	23.7%	u	-17.5	-3.7
O=C(CSc1nnc(-c2ccccc2Cl)o1)Nc1ccccn1	37.1%	-0.1%	28.7%	23.6%	73.2*	48.1*
SMILES	Pf growth 48h	SARS PLpro yeast	AMA1 RON2 block	Pf growth 96h	Shiga inhibitor	CHX counter
COc1ccc([N+](=O)[O-])cc1NC(=S)NC(NC(C)=O)C(Cl)(Cl)Cl (stereo not drawn)	7.7%	0.0%	4.5%	15.3%	17.7	-3.7
OCC#CCSc1nnc(-c2ccc(Br)cc2)o1	87.2%	-2.4%	4.8%	x	22.5	33.3*
CN(c1ccc(C(=O)Nc2ccc(S(=O)(=O)N3CCCC3)cc2)cc1)S(C)(=O)=O	-15.3%	-0.1%	1.9%	u	6.8	1.9
COc1ccnc(N=CNOCc2cccc(C(F)(F)F)c2)c1C#N	8.4%	-2.1%	2.8%	14.7µM*	-4.4	0.7
COc1ccccc1N1CCN(C(=S)Nc2cccc(C)c2)CC1	0.0%	0.8%	-6.5%	7.0%	52.4	32.5*
CN1C[C@@H]2C(c3ccc(C(F)(F)F)cc3)C3(c4ccccc4)CC2(C3)[C@H]1c1ccccc1 (stereo partly drawn)	u	0.1%	u	u	1.3	0.8
CCCCC(=O)NC(c1ccccc1OC)c1ccc2cccnc2c1O (stereo not drawn)	1.85µM*	u	-20.0%	2.08µM*	1.8	-1.2
Cc1cc(O)ccc1Nc1nc2ccccc2nc1Nc1ccc(O)cc1C	u	-16.6%	-10.7%	u	27.5	14.8
CC(NC(=O)c1ccc(NC(=O)CC2SC(N3CCCC3)=NC2=O)cc1)c1ccc(F)cc1 (stereo not drawn)	u	1.6%	0.7%	u	x	x
COc1ccc(N(CC(=O)Nc2cccc(C(F)(F)F)c2)S(C)(=O)=O)cc1	19.3%	-12.9%	13.8%	i	19.8	+
CCC(C)C(NC(=O)c1ccccc1NC(=O)c1ccc(C)cc1)C(=O)O (stereo not drawn)	u	-0.5%	-12.0%	-2.8%	93.6*	55.0*
O=C(CCN1C(=O)/C(=C/c2ccccc2F)SC1=S)NC1C=CS(=O)(=O)C1 (stereo not drawn)	u	2.8%	-5.5%	-2.7%	3.1	-0.5
Cc1ccc(C(=O)c2cc([N+](=O)[O-])ccc2N2CCCCC2)c(C)c1	11.7µM*	-42.8%	-24.4%	13.1µM*	-17.5	-2.5
COc1ccccc1C(=O)CSc1ccccn1	89.2%	-0.2%	7.4%	95.0%	94.3*	27.1*
CC1=C(C(=O)OC2CCCC2)C(c2coc3ccccc3c2=O)C2=C(CCCC2=O)N1 (stereo not drawn)	u	-1.9%	4.7%	4.9%	-8.6	8.5
COc1ccc(-n2nc(C(=O)NCC(=O)N3CCC4(CC3)OCCO4)c3ccccc3c2=O)cc1OC	u	1.8%	1.8%	4.65µM*	36.9	16.6*
CC(C)(C)n1nnnc1C(c1cccs1)N(Cc1ccccc1)Cc1ccco1 (stereo not drawn)	13.1µM*	-11.3%	0.0%	21.2%	32.7	11.1
FC(F)(F)COc1cc(-c2nnc(SCc3ccccc3)n2Cc2ccco2)cc(OCC(F)(F)F)n1	6.57µM*	0.4%	-4.2%	11.7µM*	15.2	2.4
CC(C)Oc1cccc(-c2cc(C(=O)NN3CCOCC3)c3ccccc3n2)c1	34.2%	1.5%	-1.8%	u	17.5	12.4*
O=C(c1cccc(C(F)(F)F)c1)N1CCN(CCc2ccccc2)CC1	u	2.6%	-3.5%	25.4%	-1.6	-1.3
Nc1ccc(Oc2ccc3c(c2)C(=O)N(CC2CCCO2)C3=O)cc1 (stereo not drawn)	u	-1.0%	-6.4%	68.0%	50.1*	42.0*
